The values that follow come from a collection of fitness landscapes (doi:10.1038/s41467-024-54723-y).

The full ranking holds about 18,000 sequences; the median of “TetR repression strength (sort-seq, GFP reporter)” is about 0.23, and the highest 2% start at about 0.68. This excerpt belongs to a sample that is enriched for the highest values.

This assay deals with TetR (class B, Tn10) (UniProt P04483). The assay is described as follows: TetR repression strength (sort-seq, GFP reporter) (relative to tetO2 = 1); higher = stronger repression. The conditions noted are these: E. coli. The method, boiled down: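 Three independent transformations of E. coli SIG10-MAX were made with a low-copy plasmid library randomizing eight operator positions between a constitutive promoter and sfGFP, with constitutive TetR. Following 5 h at 37 °C in LB plus 50 µg/mL chloramphenicol, 10^6 cells went through FACS into 13 fluorescence bins, and each bin was sequenced by Illumina. Repression strength was defined as the top bin index plus one minus the read-weighted mean bin, divided by the unaltered operator's value. Averages included only members reaching ≥30 reads in all replicates with a CV ≤0.5.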
TetR (class B, Tn10), sequence (P04483 whole entry): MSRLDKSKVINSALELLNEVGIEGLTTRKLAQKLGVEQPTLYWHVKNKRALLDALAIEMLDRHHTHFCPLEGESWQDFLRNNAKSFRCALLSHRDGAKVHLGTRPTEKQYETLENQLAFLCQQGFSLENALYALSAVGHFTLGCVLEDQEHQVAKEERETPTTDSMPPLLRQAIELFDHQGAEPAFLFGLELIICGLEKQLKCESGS
In the case of TCCCTAACAGTGAATGAGA, the TetR repression strength was determined as 0.46.

In turn, TCCCTAGTAGTAGCTGAGA registered a TetR repression strength of 0.307.

As to TCCCTATGAGTTATAGAGA, the TetR repression strength is 0.439.

On to TCCCATCGAGTCGGTGAGA, for which the TetR repression strength came out at 0.179.

TCCCTATGAGTGGTAGAGA yielded a TetR repression strength of 0.288.

On to TCCCAATAAGTGAAAGAGA, for which the TetR repression strength stood at 0.688.

Take TCCCCGAAAGTCGCGGAGA: the TetR repression strength is 0.128.

TCCCGTAAAGTGTGAGAGA came in with a TetR repression strength of 0.0929.

Regarding TCCCTATCAGTCGCGGAGA, the TetR repression strength was 0.456.

The sequence TCCCCGCCAGTAAAAGAGA returned a TetR repression strength of 0.389.

In turn, TCCCGGAGAGTTGAGGAGA came in with a TetR repression strength of 0.193.

As to TCCCTAAGAGTACTGGAGA, the TetR repression strength is 0.401.

Regarding TCCCGTAGAGTGCAAGAGA, the TetR repression strength worked out at 0.396.

As for TCCCTGTAAGTTGACGAGA, the TetR repression strength came to 0.1.

Turning to TCCCGGCGAGTAGAGGAGA, the TetR repression strength came out at 0.248.

Sequence TCCCGCTCAGTACGCGAGA yielded a TetR repression strength of 0.104.

In turn, TCCCCAGCAGTGCTTGAGA showed a TetR repression strength of 0.311.

TCCCCAGTAGTGGGCGAGA: the TetR repression strength came out at 0.963.

Take TCCCTGGTAGTGAGAGAGA: the TetR repression strength was determined as 0.326.

With TCCCGCCGAGTCGAGGAGA, the TetR repression strength stood at 0.36.

With TCCCCAAAAGTCTTGGAGA, the TetR repression strength was 0.681.

As to TCCCGGAAAGTGACCGAGA, the TetR repression strength is 0.203.

For the sequence TCCCGCTCAGTGCCTGAGA, the TetR repression strength was 0.348.

Turning to TCCCCAGCAGTGGGCGAGA, the TetR repression strength came out at 0.125.

The sequence TCCCTATTAGTGAGTGAGA yielded a TetR repression strength of 0.762.

Take TCCCTAACAGTCCACGAGA: the TetR repression strength came out at 0.205.

The sequence TCCCATGGAGTACTGGAGA had a TetR repression strength of 0.0311.

TCCCTATTAGTAGTGGAGA returned a TetR repression strength of 0.683.

Regarding TCCCCTACAGTTCATGAGA, the TetR repression strength came out at 0.189.

The sequence TCCCGAACAGTGTAGGAGA displayed a TetR repression strength of 0.0968.

TCCCTTCCAGTGATAGAGA: the TetR repression strength came out at 0.668.

For TCCCTACCAGTGATAGAGA, the TetR repression strength was 0.94.

For the sequence TCCCAATCAGTGAAGGAGA, the TetR repression strength came out at 0.671.

For TCCCATATAGTTTAGGAGA, the TetR repression strength turned out to be 0.0773.

In the case of TCCCTACTAGTCCTCGAGA, the TetR repression strength is 1.12.

On to TCCCGCAGAGTGTAAGAGA, for which the TetR repression strength was 0.753.

With TCCCTCTCAGTACTAGAGA, the TetR repression strength is 0.283.

Regarding TCCCGTTAAGTCTTGGAGA, the TetR repression strength worked out at 0.302.

TCCCTGGAAGTGCAAGAGA returned a TetR repression strength of 0.431.

In the case of TCCCGTCAAGTGCTTGAGA, the TetR repression strength came out at 0.848.

The sequence TCCCGAGAAGTCCATGAGA displayed a TetR repression strength of 0.207.

For TCCCTGTCAGTGTGAGAGA, the TetR repression strength worked out at 0.0482.

Sequence TCCCTATCAGTTCGTGAGA returned a TetR repression strength of 0.423.

Sequence TCCCTACAAGTCATCGAGA came in with a TetR repression strength of 0.309.

Regarding TCCCGTCTAGTTAAGGAGA, the TetR repression strength amounted to 0.811.

The sequence TCCCGCTAAGTAGGCGAGA returned a TetR repression strength of 0.0386.

With TCCCATAGAGTACTGGAGA, the TetR repression strength worked out at 0.169.

The sequence TCCCTGAGAGTTGGTGAGA came in with a TetR repression strength of 0.164.

As for TCCCTTTAAGTGCGCGAGA, the TetR repression strength was found to be 0.764.

Take TCCCTTCCAGTCATTGAGA: the TetR repression strength is 0.225.

In turn, TCCCTGTGAGTCGCAGAGA gave a TetR repression strength of 0.172.

With TCCCGCTGAGTCCGGGAGA, the TetR repression strength is 0.401.

TCCCTCATAGTAAGAGAGA: the TetR repression strength is 0.291.

TCCCAACGAGTCAACGAGA came in with a TetR repression strength of 0.366.

In the case of TCCCTTACAGTAGCGGAGA, the TetR repression strength is 0.0543.

Regarding TCCCAGTAAGTCCGGGAGA, the TetR repression strength was 0.157.

TCCCTATCAGTCAATGAGA: the TetR repression strength was 0.625.

TCCCGGTGAGTAAACGAGA came in with a TetR repression strength of 0.0592.

In turn, TCCCCTATAGTATAGGAGA registered a TetR repression strength of 0.0691.

TCCCTGCCAGTCTGCGAGA showed a TetR repression strength of 0.24.

In turn, TCCCCGGCAGTCTGCGAGA yielded a TetR repression strength of 0.266.

In the case of TCCCAAGGAGTGATAGAGA, the TetR repression strength was found to be 0.977.

TCCCGGGGAGTTATCGAGA: the TetR repression strength was 0.161.

As for TCCCCGATAGTCGACGAGA, the TetR repression strength came to 0.0424.

Sequence TCCCTGTGAGTGGACGAGA registered a TetR repression strength of 0.227.

On to TCCCGACGAGTAGTGGAGA, for which the TetR repression strength stood at 0.171.

Consider TCCCCAGGAGTCCGGGAGA, for which the TetR repression strength turned out to be 0.332.

In the case of TCCCTGTGAGTTGGTGAGA, the TetR repression strength is 0.656.

TCCCCTGTAGTAGGGGAGA: the TetR repression strength amounted to 0.261.

In turn, TCCCGATGAGTTGCTGAGA displayed a TetR repression strength of 0.124.

TCCCGGGCAGTATTCGAGA: the TetR repression strength came out at 0.136.

Consider TCCCGGGGAGTTACGGAGA, for which the TetR repression strength amounted to 0.447.

On to TCCCTACCAGTCGCGGAGA, for which the TetR repression strength is 0.967.

TCCCGTGGAGTTGACGAGA had a TetR repression strength of 0.0573.

Regarding TCCCTCACAGTGGTAGAGA, the TetR repression strength was 0.157.

TCCCGCGAAGTGTTTGAGA yielded a TetR repression strength of 0.197.

TCCCAAATAGTGGGAGAGA gave a TetR repression strength of 0.214.

In turn, TCCCGGATAGTATGAGAGA showed a TetR repression strength of 0.24.

On to TCCCGTTAAGTGCCTGAGA, for which the TetR repression strength turned out to be 0.419.

TCCCTGATAGTGGGGGAGA showed a TetR repression strength of 0.0581.

TCCCTGTCAGTGCCGGAGA showed a TetR repression strength of 1.03.

For TCCCAATCAGTGAAAGAGA, the TetR repression strength was determined as 0.686.

For the sequence TCCCTTTAAGTGCACGAGA, the TetR repression strength was found to be 0.207.

TCCCTATCAGTGCGTGAGA: the TetR repression strength stood at 0.546.

For the sequence TCCCATACAGTGAGTGAGA, the TetR repression strength is 0.176.

TCCCTTTGAGTGGACGAGA displayed a TetR repression strength of 0.246.

For the sequence TCCCCCACAGTAAGAGAGA, the TetR repression strength came out at 0.158.

On to TCCCTATCAGTCATCGAGA, for which the TetR repression strength stood at 0.747.

TCCCCGATAGTCGTGGAGA came in with a TetR repression strength of 0.177.

With TCCCACTGAGTGATAGAGA, the TetR repression strength stood at 0.551.

TCCCAACTAGTCGTCGAGA returned a TetR repression strength of 0.214.

The sequence TCCCGAGAAGTGATAGAGA returned a TetR repression strength of 0.425.

Regarding TCCCTTATAGTACAGGAGA, the TetR repression strength turned out to be 0.103.

TCCCGCGGAGTGGTGGAGA came in with a TetR repression strength of 0.155.

Sequence TCCCTATGAGTGCTTGAGA gave a TetR repression strength of 0.335.

Turning to TCCCTGTCAGTATAGGAGA, the TetR repression strength was determined as 0.0605.

TCCCAATCAGTTTGAGAGA returned a TetR repression strength of 0.144.

As for TCCCTCTCAGTAATAGAGA, the TetR repression strength came out at 0.686.

The sequence TCCCTCAGAGTGTTAGAGA registered a TetR repression strength of 0.248.

TCCCATCCAGTGGGGGAGA registered a TetR repression strength of 0.175.

As for TCCCTATCAGTTGTGGAGA, the TetR repression strength worked out at 0.726.

In the case of TCCCGGGTAGTGACGGAGA, the TetR repression strength was determined as 0.181.
